From PubChem BioAssay (NCATS)
Records with an inconclusive call do not appear. The source made the active and inactive calls. Unless noted, calls come from the whole dose curve; as a rule, active = well fitted curve in the direction sought with a large enough effect; inconclusive = small, poorly fitted or top-dose-only effect, or another doubt; inactive = no such curve, though single readings can be large; an effect the other way counts as inactive or inconclusive.

Assays:
[1] = qHTS assay for small molecule antagonists of peroxisome proliferator-activated receptor delta signaling (AID 588535; active = well fitted inhibition curve with a large enough effect in the signal ratio, with a control signal flat, not every such curve was filed as active; the % refers to the signal ratio;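 for max response: cells co-treated with a PPAR-delta agonist as stimulator during compound exposure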); conditions: HEK293T PPARd-UAS-bla, beta-lactamase FRET ratio, 18 h; 460 nm channel
Outline: (§1)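 HEK293T PPAR-delta-UAS-bla cells, 4000/well, 2% charcoal/dextran FBS; 5 h 37 C; cpd titration; 18 h 37 C; CCF4 2 h RT; FI 460/530 nm; Hill fit → IC50, efficacy.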

[2] = target: Peroxisome proliferator-activated receptor delta (Homo sapiens) (UniProt Q03181); assay: as above; conditions: HEK293T PPARd-UAS-bla, beta-lactamase FRET ratio, 18 h; series mostly up to 76.7 µM
Sequence of Peroxisome proliferator-activated receptor delta (Homo sapiens) (Q03181 whole entry, looked up): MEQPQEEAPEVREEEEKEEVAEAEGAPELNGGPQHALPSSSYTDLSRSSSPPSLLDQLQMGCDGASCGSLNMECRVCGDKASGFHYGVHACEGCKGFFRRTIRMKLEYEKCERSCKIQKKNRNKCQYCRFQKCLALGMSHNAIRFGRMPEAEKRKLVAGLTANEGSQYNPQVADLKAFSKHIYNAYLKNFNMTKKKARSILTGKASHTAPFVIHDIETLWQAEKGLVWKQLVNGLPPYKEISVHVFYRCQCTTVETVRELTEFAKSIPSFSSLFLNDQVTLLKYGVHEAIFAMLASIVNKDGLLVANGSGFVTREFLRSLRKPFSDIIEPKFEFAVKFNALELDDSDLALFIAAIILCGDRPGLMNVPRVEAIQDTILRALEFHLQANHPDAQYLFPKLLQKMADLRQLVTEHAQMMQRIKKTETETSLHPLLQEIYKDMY
Outline: as §1

[3] = target: Peroxisome proliferator-activated receptor gamma (Homo sapiens) (UniProt P37231); assay: qHTS assay for small molecule agonists of peroxisome proliferator-activated receptor gamma signaling (AID 588536; active = well fitted curve in the direction sought with a large enough effect in the signal ratio, with a control signal flat, not every such curve was filed as active; the % refers to the signal ratio;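 note: 0% = DMSO basal wells and 100% = rosiglitazone at 2 µM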); conditions: HEK293 PPARg-UAS-bla, beta-lactamase ratio, 16 h, percent of rosiglitazone response, DMSO as zero; series mostly up to 76.7 µM
Sequence of Peroxisome proliferator-activated receptor gamma (Homo sapiens) (P37231 whole entry, looked up): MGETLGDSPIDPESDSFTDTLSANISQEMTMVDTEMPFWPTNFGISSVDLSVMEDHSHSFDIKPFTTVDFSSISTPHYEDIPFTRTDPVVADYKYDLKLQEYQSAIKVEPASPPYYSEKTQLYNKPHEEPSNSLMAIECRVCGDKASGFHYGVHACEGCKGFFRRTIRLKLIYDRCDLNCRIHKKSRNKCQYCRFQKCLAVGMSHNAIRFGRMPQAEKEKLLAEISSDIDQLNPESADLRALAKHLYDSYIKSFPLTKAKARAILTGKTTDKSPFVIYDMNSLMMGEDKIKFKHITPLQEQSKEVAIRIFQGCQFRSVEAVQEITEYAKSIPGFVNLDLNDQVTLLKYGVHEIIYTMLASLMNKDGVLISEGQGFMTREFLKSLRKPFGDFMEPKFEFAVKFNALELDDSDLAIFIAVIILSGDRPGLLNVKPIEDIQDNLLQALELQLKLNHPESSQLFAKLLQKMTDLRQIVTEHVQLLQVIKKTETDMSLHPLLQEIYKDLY
Outline: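 Test agents, titrated, stimulated HEK293 UAS-bla cells overnight (16 h, 37 C). Substrate CCF4 was then added for two hours at room temperature before fluorescence reading.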

[4] = qHTS assay for small molecule agonists of retinoid X receptor alpha signaling (AID 588544; calls by dose curve;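 for activation: 0% = DMSO basal wells and 100% = reference agonist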); conditions: HEK293T RXRa-UAS-bla, beta-lactamase reporter, 18 h; 530 nm emission
[5] = target: Retinoic acid receptor RXR-alpha (Homo sapiens) (UniProt P19793); assay: as above; conditions: HEK293T RXRa-UAS-bla, beta-lactamase reporter, 18 h; series mostly up to 76.7 µM
Sequence of Retinoic acid receptor RXR-alpha (Homo sapiens) (P19793 whole entry, looked up): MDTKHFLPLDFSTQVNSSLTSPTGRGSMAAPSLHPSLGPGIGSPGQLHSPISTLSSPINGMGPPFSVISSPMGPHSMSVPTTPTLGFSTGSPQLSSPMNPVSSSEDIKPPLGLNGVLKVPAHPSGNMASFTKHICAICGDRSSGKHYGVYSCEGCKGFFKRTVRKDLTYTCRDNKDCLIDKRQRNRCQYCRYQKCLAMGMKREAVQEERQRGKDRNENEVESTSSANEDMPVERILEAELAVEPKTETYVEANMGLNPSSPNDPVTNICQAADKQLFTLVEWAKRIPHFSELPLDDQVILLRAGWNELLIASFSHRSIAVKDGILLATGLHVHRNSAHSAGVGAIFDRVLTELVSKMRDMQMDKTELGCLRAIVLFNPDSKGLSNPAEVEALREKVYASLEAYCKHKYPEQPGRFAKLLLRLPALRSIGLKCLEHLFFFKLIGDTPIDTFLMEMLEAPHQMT

[6] = target: Thyroid hormone receptor beta (Homo sapiens) (UniProt P10828); assay: qHTS assay for small molecule agonists of thyroid hormone receptor beta signaling (AID 588545; calls by dose curve;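 note: 0% = DMSO only and 100% = 10 nM T3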); conditions: TR-UAS-bla GripTite HEK 293, beta-lactamase ratio, agonist mode, 18 h; series mostly up to 76.7 µM
Sequence of Thyroid hormone receptor beta (Homo sapiens) (P10828 whole entry, looked up): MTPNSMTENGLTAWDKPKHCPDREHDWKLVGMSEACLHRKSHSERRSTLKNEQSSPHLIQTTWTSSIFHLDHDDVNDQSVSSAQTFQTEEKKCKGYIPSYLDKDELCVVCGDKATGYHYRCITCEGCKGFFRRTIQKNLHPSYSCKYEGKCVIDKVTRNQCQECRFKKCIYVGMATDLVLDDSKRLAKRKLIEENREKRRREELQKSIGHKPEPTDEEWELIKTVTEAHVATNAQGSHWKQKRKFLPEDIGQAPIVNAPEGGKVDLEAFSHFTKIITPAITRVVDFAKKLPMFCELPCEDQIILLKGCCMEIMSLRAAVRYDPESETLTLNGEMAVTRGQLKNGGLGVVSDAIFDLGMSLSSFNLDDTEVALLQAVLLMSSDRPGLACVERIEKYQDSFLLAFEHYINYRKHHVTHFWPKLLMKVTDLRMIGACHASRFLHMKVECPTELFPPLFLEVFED
Outline: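 Beta-lactamase reporter activity under TR response element control is measured in HEK 293 cells after 18 hrs compound exposure. Signal is ratiometric CCF4 fluorescence, 460/530 nm.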

[7] = qHTS assay for small molecule antagonists of retinoid X receptor alpha signaling (AID 588546; active = well fitted inhibition curve with a large enough effect in the signal ratio, with a control signal flat, not every such curve was filed as active; the % refers to the signal ratio;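 note: cells stimulated with 9-cis-retinoic acid as agonist; % is set by controls: 0 for no effect and ±100 for the full control effect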); conditions: HEK293T RXRa-UAS-bla, beta-lactamase ratio, antagonist mode; measured here: W530 green channel, cytotoxicity proxy
Outline: (§2)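 Beta-lactamase reporter inhibition, read as CCF4 fluorescence ratio (ex 405, em 460/530 nm) after 2 h at RT. HEK293T UAS-bla cells, 2500/well, were stimulated with 9-cis-RA at 500 or 100 nM final alongside test compound for 18 h at 37 C.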

[8] = target: Retinoic acid receptor RXR-alpha (Homo sapiens) (UniProt P19793); assay: as above; conditions: HEK293T RXRa-UAS-bla, beta-lactamase ratio, antagonist mode
Outline: as §2

[9] = qHTS assay for small molecule activators of the p53 signaling pathway (AID 651743; active = well fitted activation curve with a large enough effect in the signal ratio, not every such curve was filed as active; the % refers to the signal ratio; note: % of control where 0% means no effect); conditions: HCT-116 p53RE-bla, beta-lactamase FRET ratio, 16 h; activation: stronger effect = higher value
Outline: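 Read-out is fluorescence intensity from the LiveBLAzer B/G FRET substrate, added for 2 hours at room temperature after HCT-116 p53RE-bla cells had been incubated with compounds for 16 hours at 37 C.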

[10] = qHTS assay for environmental chemicals that activate the Aryl hydrocarbon Receptor (AhR) signaling pathway (AID 651777); conditions: 1A2-DRE human hepatoma cells, luciferase, 24 h; activation: stronger effect = higher value; note: % of control where 0% means no effect; nearly all actives have a fitted effect of over 15% in size
Outline: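 Human hepatoma 1A2-DRE cells, stably carrying a dioxin response element and CYP1A2 promoter driving luciferase, were exposed to compounds for 24 hr at 37 C and 5% CO2. Luciferase signal was then read after 30 min One-Glo at room temperature.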

[11] = target: Peroxisome proliferator-activated receptor alpha (Homo sapiens) (UniProt Q07869); assay: qHTS assay for small molecule agonists of the peroxisome proliferator-activated receptor alpha (PPARalpha) signaling pathway (AID 651778); conditions: PathHunter PPARalpha complementation, chemiluminescence, 6 h; max response: stronger effect = higher value; note: potency is the fitted concentration of half-maximal effect; for max response: % of control where 0% means no effect
Sequence of Peroxisome proliferator-activated receptor alpha (Homo sapiens) (Q07869 whole entry, looked up): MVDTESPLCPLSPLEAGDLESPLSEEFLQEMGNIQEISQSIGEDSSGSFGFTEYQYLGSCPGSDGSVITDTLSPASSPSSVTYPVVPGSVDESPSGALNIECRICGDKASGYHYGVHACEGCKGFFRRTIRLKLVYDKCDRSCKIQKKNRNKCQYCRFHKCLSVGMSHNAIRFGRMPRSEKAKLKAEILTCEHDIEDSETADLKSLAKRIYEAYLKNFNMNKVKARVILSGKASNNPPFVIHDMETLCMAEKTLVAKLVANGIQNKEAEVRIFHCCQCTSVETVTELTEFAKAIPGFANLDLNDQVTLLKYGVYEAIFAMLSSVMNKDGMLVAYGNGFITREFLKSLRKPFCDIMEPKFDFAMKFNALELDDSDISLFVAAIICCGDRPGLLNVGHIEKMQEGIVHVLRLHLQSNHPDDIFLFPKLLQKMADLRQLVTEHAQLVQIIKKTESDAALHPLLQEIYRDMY
Outline: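 Chemiluminescence from complemented enzyme reported PPARalpha activation in cells after 6 hr of compound treatment at 37 C. The detection reagent was incubated for 60 min at room temperature, and compounds were scored as agonists.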

[12] = qHTS assay for small molecule agonists of the antioxidant response element (ARE) signaling pathway measured by Nrf2-dependant transcriptional activity (AID 720636; active = well fitted curve in the direction sought with a large enough effect in the repeat runs; an effect the other way counts as inactive or inconclusive; note: potency is the fitted concentration of half-maximal effect; for activation: % of control where 0% means no effect); conditions: ARE-luc HepG2, Nrf2 luciferase reporter, 16 h; series mostly up to 92.4 µM
Outline: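 ARE-luc HepG2 cells carrying an Nrf2-responsive luciferase reporter were plated in medium with 1% dialyzed FBS, left 6 hr at 37 C to attach, then exposed to compound for 16 hr. Luciferase luminescence was read after ONE-Glo addition.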

[13] = qHTS assay for small molecule agonists of the antioxidant response element (ARE) signaling pathway measured by Nrf2-dependant transcriptional activity - cell viability counter screen (AID 720653; active = well fitted curve in the direction sought with a large enough effect in the repeat runs; an effect the other way counts as inactive or inconclusive; note: % is set by controls: 0 for no effect and ±100 for the full control effect); conditions: ARE-bla HepG2 viability, CellTiter-Glo ATP luminescence, 16 h; max response: stronger effect = lower value
Outline: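 Cytotoxicity counter screen: intracellular ATP quantified by CellTiter-Glo luminescence in the same ARE-bla HepG2 plates, after 16 h compound exposure and a 2 h beta-lactamase substrate step.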

[14] = qHTS assay for cell viability of HEK293 cells (AID 743288); conditions: ATP luminescence (CellTiter-Glo), 18 h; max response: stronger effect = lower value; note: % is set by controls: 0 for no effect and ±100 for the full control effect; nearly all actives have a fitted effect of over 50% in size
Outline: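 Luminescent ATP quantitation served as the viability read-out. Cells (parental HEK293, 2,000/well) received compounds after at least 5 h at 37 C and were exposed for 18 h before a 30 min room-temperature reagent step.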

[15] = qHTS assay for cell viability of the p53RE-bla HCT-116 cell line (AID 743292); conditions: p53RE-bla HCT-116 viability, ATP luminescence, 16 h; series mostly up to 95 µM; note: % is set by controls: 0 for no effect and ±100 for the full control effect; nearly all actives have a fitted effect of over 55% in size
Outline: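 CellSensor p53RE-bla HCT-116 cells, 4,000/well, preincubated 5 h at 37 C, then exposed to compounds in DMSO for 16 h at 37 C. Viability read as CellTiter-Glo luminescence (intracellular ATP) after 30 min at room temperature.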

[16] = target: Nuclear receptor subfamily 1 group I member 2 (Rattus norvegicus) (UniProt Q9R1A7); assay: qHTS assay for small molecule activators of the rat pregnane X receptor (rPXR) signaling pathway (AID 651751; call rule not given here; note: 0% is about no effect); conditions: rPXR reporter cells, luciferase (One-Glo), 24 h
Sequence of Nuclear receptor subfamily 1 group I member 2 (Rattus norvegicus) (Q9R1A7 whole entry, looked up): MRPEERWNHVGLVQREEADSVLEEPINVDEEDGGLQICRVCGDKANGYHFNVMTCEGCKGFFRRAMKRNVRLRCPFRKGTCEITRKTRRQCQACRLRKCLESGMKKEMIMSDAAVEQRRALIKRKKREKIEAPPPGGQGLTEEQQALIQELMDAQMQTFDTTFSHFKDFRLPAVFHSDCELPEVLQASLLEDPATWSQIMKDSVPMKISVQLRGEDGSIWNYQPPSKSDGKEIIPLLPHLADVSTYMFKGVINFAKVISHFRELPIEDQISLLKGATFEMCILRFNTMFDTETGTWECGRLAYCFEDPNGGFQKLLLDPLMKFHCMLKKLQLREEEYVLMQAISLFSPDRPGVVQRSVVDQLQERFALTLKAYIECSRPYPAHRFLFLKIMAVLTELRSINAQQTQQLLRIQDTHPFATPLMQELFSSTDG

[17] = qHTS assay for small molecule activators of the human pregnane X receptor (PXR) signaling pathway (AID 720659; call rule not given here; note: 0% is about no effect); conditions: DPX-2 HepG2 CYP3A4-luciferase, 24 h; series mostly up to 92.3 µM
[18] = target: Glucocorticoid receptor (Homo sapiens) (UniProt P04150); assay: qHTS assay for small molecule agonists of glucocorticoid receptor signaling (AID 588532; active = well fitted curve in the direction sought with a large enough effect in the signal ratio, with a control signal flat; the % refers to the signal ratio;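 note: 100% = dexamethasone at 0.1 µM and 0% = DMSO only wells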); conditions: HeLa MMTV-bla, beta-lactamase ratio, agonist, 18 h; stronger effect = higher value; percent of dexamethasone control, DMSO zero
Sequence of Glucocorticoid receptor (Homo sapiens) (P04150 whole entry, looked up): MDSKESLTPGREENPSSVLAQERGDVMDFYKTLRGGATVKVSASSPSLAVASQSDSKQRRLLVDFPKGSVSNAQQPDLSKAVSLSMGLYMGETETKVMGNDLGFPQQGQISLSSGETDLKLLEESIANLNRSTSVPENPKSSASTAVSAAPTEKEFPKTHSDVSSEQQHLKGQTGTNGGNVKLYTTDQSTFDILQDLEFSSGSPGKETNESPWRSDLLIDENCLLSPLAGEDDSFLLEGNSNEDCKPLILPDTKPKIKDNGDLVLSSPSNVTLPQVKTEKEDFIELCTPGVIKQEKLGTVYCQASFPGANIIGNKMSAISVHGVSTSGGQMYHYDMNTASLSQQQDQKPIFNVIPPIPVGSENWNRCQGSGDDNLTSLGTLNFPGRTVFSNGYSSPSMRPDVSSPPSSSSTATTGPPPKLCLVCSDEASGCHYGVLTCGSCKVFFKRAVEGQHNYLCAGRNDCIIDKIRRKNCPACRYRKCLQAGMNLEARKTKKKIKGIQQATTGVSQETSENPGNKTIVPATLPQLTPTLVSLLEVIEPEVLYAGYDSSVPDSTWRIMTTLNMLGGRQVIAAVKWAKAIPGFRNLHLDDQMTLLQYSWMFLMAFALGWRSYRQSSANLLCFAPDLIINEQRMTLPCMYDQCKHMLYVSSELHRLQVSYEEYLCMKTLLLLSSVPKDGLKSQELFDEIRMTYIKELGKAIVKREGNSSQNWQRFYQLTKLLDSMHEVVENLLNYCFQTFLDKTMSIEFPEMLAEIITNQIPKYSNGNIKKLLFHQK
Outline: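 Quantitative HTS using CellSensor MMTV-bla HeLa cells in charcoal/dextran-treated serum; compounds tested up to 92 uM. After 18 h at 37 C, CCF4 dye reported reporter induction.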

[19] = target: Glucocorticoid receptor (Homo sapiens) (UniProt P04150); assay: qHTS assay for small molecule antagonists of glucocorticoid receptor signaling (AID 588533; active = well fitted inhibition curve with a large enough effect in the signal ratio, with a control signal flat, not every such curve was filed as active; the % refers to the signal ratio;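 note: cells stimulated with 2 nM dexamethasone as agonist; % is set by controls: 0 for no effect and ±100 for the full control effect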); conditions: HeLa MMTV-bla, GRE beta-lactamase ratio, antagonist mode, 18 h; series mostly up to 76.8 µM
Outline: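 Antagonist-mode qHTS: compound titrations added to GRE-bla HeLa cells, then dexamethasone 2 nM final; 18 h, 37 C. CCF4 FRET fluorescence normalized to dexamethasone and DMSO; IC50 from Hill fit.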

[20] = target: Vitamin D3 receptor (Homo sapiens) (UniProt P11473); assay: qHTS assay for small molecule agonists of vitamin D receptor signaling (AID 588543; calls by dose curve;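 note: 0% = DMSO basal and 100% = reference agonist control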); conditions: HEK293T VDR-UAS-bla, beta-lactamase ratio, 16 h; series mostly up to 76.8 µM
Sequence of Vitamin D3 receptor (Homo sapiens) (P11473 whole entry, looked up): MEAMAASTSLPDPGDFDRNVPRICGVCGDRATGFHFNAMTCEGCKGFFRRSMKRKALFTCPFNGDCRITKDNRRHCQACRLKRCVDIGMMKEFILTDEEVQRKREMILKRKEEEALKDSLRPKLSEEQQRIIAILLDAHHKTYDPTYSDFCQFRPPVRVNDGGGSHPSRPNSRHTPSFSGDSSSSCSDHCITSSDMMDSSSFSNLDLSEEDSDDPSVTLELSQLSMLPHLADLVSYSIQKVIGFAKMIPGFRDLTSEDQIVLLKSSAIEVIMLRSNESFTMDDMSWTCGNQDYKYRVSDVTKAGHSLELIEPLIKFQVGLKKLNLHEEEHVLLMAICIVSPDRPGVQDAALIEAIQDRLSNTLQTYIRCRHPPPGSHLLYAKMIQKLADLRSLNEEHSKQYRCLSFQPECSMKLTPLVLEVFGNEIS
Outline: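 Measured: β-lactamase reporter activity (CCF4, 405 nm excitation, 460/530 nm emission) in HEK293T VDR-UAS-bla cells after 16 h compound exposure at 37 °C. Normalization against 50 nM 1α,25-dihydroxyvitamin D3 and DMSO; Hill-fit EC50.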

CCCCC(CC)COC(=O)c1ccc(C(=O)OCC(CC)CCCC)cc1 (centres undefined)
-7.23%: max response [7]
-8.11%: max response [4]
-1.09%: max response [1]
inactive: Potency [2] | outcome [3] | Potency [5] | Potency [6] | max response [8] 5.51% | activation [9] 0.101% | activation [10] -2.7% | max response [11] -1.72% | Potency [12] | max response [13] -17% | max response [14] -13.5% | Potency [15] | max response [16] -0.0794% | outcome [17]

C=C(C)C(=O)OCC(CC)(COC(=O)C(=C)C)COC(=O)C(=C)C
9.24%: max response [1]
-6.08%: max response [7]
inactive: activation [18] 3.82% | Potency [2] | outcome [3] | Potency [5] | Potency [6] | max response [8] 13.1% | activation [9] -3.72% | activation [10] -0.628% | max response [11] -3.37% | max response [13] -12% | max response [14] -15.9% | Potency [15] | max response [16] -1.04% | outcome [17]
-12.4%: max response [4]

CO[Si](CCCOCC1CO1)(OC)OC (centres undefined)
inactive: activation [18] -3.61% | Potency [19] | Potency [2] | outcome [3] | outcome [20] | Potency [5] | Potency [6] | max response [8] -3% | activation [9] 1.09% | activation [10] -0.88% | Potency [12] | max response [13] -2.05% | max response [14] -2.39%
active: Potency [11] 39.8 µM
37.6%: max response [1]
-4.61%: max response [7]
-16.2%: max response [4]

OCc1cccc(Oc2ccccc2)c1
-2.37%: max response [1]
-14.1%: max response [7]
inactive: Potency [2] | outcome [3] | outcome [20] | Potency [5] | Potency [6] | max response [8] 9.52% | activation [9] -1.52% | activation [10] 1.11% | max response [11] -0.0897% | Potency [12] | max response [13] 2.09% | max response [14] 2.32% | Potency [15] | max response [16] -3.09% | outcome [17]
-8.28%: max response [4]

CCCC/C=C\CCCCCCCCCC=O
-13.9%: max response [7]
-21.9%: max response [1]
inactive: Potency [2] | outcome [3] | outcome [20] | Potency [6] | max response [8] 6.53% | activation [9] 0.222% | activation [10] 1.27% | max response [11] 7.85% | Potency [12] | max response [13] -12.8% | max response [14] 3.95% | max response [16] 4.56% | outcome [17]

Nc1cc(Cl)c(O)c(Cl)c1
active: Potency [12] 68.6 µM
inactive: activation [18] 16.9% | Potency [19] | outcome [20] | activation [9] -2.82% | activation [10] 0.138% | max response [11] -5.8% | max response [14] -19.5% | max response [16] 0.356% | outcome [17]
